This is part of a sample that, as a whole, favours compounds with a hit. Of some 83,000 tested, about 20% had one in any assay.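 How to read the values: 0–100, growth inhibition (40 = 60% inhibited); 0, no net growth; -100 to 0, cell death (-40 = 40% of starting cells died; -100 = all dead).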 A number with no mark means an inactive call. The source made the active and inactive calls. How the source made its calls: active means growth percent below 10; inactive means the rest.

Among the test systems are NCI-H23 lung; NCI-H226 lung; NCI-H322M lung; HOP-62 NSCLC; NCI-H460 lung; HOP-92 NSCLC; NCI-H522 lung; A549/ATCC NSCLC; 786-0 renal; COLO 205 colon.
Common to all, as to assay: NCI-60 one-dose screen, 48 h (100 = growth as untreated, 0 = no growth, -100 = all killed)
Common to all, as to details: 10 µM unless noted

In the case of `CC1=C(CCCOC(=O)CN)C2=C(C)C3(CC3)[C@@](C)(O)C(=O)C2=C1`, the growth is 9.41% (active) with NCI-H23 lung; 90.5% in the test with NCI-H226 lung; 97.1% with NCI-H322M lung; 71.5% in the test on HOP-62 NSCLC; 15.3% with NCI-H460 lung; 70.5% in the test with HOP-92 NSCLC. Also, the growth is 66.2% in the test with NCI-H522 lung, 68.7% in the test with A549/ATCC NSCLC, 78.8% in the test with 786-0 renal and 49.6% in the test with COLO 205 colon.

Consider `N/C(=N/N=C/c1ccncc1)N[N+](=O)[O-]`, for which the growth in the test with NCI-H23 lung is 99.5%; with NCI-H226 lung it was 99.2%; with NCI-H322M lung, 99.5%; with HOP-62 NSCLC it was 89.3%; in the test with NCI-H460 lung, 112%; in the test on HOP-92 NSCLC it was 115%. Besides, the results for the growth in the test with NCI-H522 lung, with A549/ATCC NSCLC and in the test on COLO 205 colon were 101%, 98.3% and 102%, respectively.

Regarding `Fc1ccc(C2=CCNCC2)cc1`, the growth was 50.2% with NCI-H23 lung; 86.6% in the test with NCI-H226 lung; 111% with NCI-H322M lung; 112% in the test on HOP-62 NSCLC; 99.5% in the test on NCI-H460 lung; 119% in the test with HOP-92 NSCLC. Moreover, the growth was 63.1% in the test on NCI-H522 lung, 78.8% with 786-0 renal and 103% in the test with COLO 205 colon.

For `CCC(=O)Nc1ccc(Cl)c(Cl)c1`, the growth with NCI-H23 lung was 96.5%; with NCI-H226 lung, 102%; with NCI-H322M lung, 93.5%; in the test on HOP-62 NSCLC, 93.7%; in the test on NCI-H460 lung, 111%; in the test with HOP-92 NSCLC it was 76.8%. For the same molecule, the growth with NCI-H522 lung is 84.7%; in the test on 786-0 renal, 91.1%; in the test with COLO 205 colon, 107%.

With `Cc1ccc(C(=O)NCCCOc2ccc(N3C(N)=NC(N)=NC3(C)C)cc2Cl)cc1S(=O)(=O)F`, the growth in the test with NCI-H23 lung is 84.4%; in the test on NCI-H226 lung, 91.9%; with NCI-H322M lung, 92.5%; with HOP-62 NSCLC, 94.7%; with NCI-H460 lung it was 46.2%; in the test on HOP-92 NSCLC it was 69.1%. In addition, the growth in the test on NCI-H522 lung is 78.3%; with 786-0 renal it was 91%; with COLO 205 colon, 87.7%.

With `CCC[CH2][Sn]([CH2]CCC)([CH2]CCC)[O]c1ccc(Cl)cc1Cl`, the growth is -87.2% (active) in the test with NCI-H23 lung; -86.5% (active) with NCI-H226 lung; -80.1% (active) with NCI-H322M lung; -91.7% (active) in the test with HOP-62 NSCLC; -84.8% (active) with NCI-H460 lung; -84.9% (active) in the test with HOP-92 NSCLC. The growth in the test with NCI-H522 lung is -90.1% (active); in the test with 786-0 renal, -93.8% (active); in the test with COLO 205 colon, -75.2% (active).

In the case of `O=C(c1ccccc1O)c1[nH]c(Cl)c(Cl)c1-n1c(C(=O)c2ccccc2O)cc(Cl)c1Cl`, the growth in the test on NCI-H23 lung is -10.6% (active); in the test on NCI-H226 lung, -1.5% (active); in the test with NCI-H322M lung, -0.432% (active); in the test on HOP-62 NSCLC, -9.18% (active); with NCI-H460 lung, 0.792% (active); with HOP-92 NSCLC, -37.6% (active). Besides, the growth in the test with NCI-H522 lung was -17.9% (active); with A549/ATCC NSCLC, 3.18% (active); in the test with 786-0 renal it was -9.15% (active); in the test on COLO 205 colon, -95.7% (active).

Take `Clc1ccc(CO/N=C(\Cn2ccnc2)c2ccc(Cl)cc2Cl)c(Cl)c1`: the growth with NCI-H23 lung is -16.5% (active); in the test on NCI-H226 lung, -8.01% (active); in the test with NCI-H322M lung it was 21.6%; in the test on HOP-62 NSCLC, 107%; with NCI-H460 lung it was -32.5% (active); in the test on HOP-92 NSCLC it was -31.9% (active). Further, the figures for the growth with NCI-H522 lung, in the test with 786-0 renal and in the test with COLO 205 colon were -45.2% (active), -45.3% (active) and 105%, respectively.

For `Clc1cccc(NCOOC2(OOCNc3cccc(Cl)c3)CCCCCC2)c1`, the growth was 69% with NCI-H23 lung; 102% in the test with NCI-H226 lung; 96.2% in the test with NCI-H322M lung; 87.4% in the test on HOP-62 NSCLC; 102% in the test with NCI-H460 lung; 57.5% in the test with HOP-92 NSCLC. Also, the growth in the test with NCI-H522 lung was 81.6%; in the test with 786-0 renal, 47.3%.

In the case of `CNCc1cccnc1`, the growth in the test on NCI-H23 lung was 104%; with NCI-H226 lung, 101%; in the test on NCI-H322M lung, 113%; in the test on HOP-62 NSCLC, 114%; with NCI-H460 lung, 114%; in the test with HOP-92 NSCLC, 108%. Further, the growth was 84.2% in the test on NCI-H522 lung, 97.6% in the test on A549/ATCC NSCLC, 107% in the test on 786-0 renal and 122% in the test on COLO 205 colon.

Regarding `COC(=O)[C@@H](C)C[C@H](Cc1ccccc1)NC(=O)c1nc([C@@H](C[C@H](C(C)C)N(C)C(=O)[C@@H](NC(=O)[C@H]2CCCCN2C)C(C)C)OC(C)=O)sc1C(C)C`, the growth in the test on NCI-H23 lung is 24.6%; in the test with NCI-H226 lung, 52.4%; in the test with NCI-H322M lung it was 38.1%; with HOP-62 NSCLC, 11.8%; in the test on NCI-H460 lung, 5.54% (active); in the test with HOP-92 NSCLC, 30.6%. Moreover, the growth was -9.43% (active) with NCI-H522 lung, -6.11% (active) in the test on 786-0 renal and -61.5% (active) in the test with COLO 205 colon.

For `CCC(O)(CN)c1ccccc1` (centres undefined), the growth was 101% in the test on NCI-H23 lung; 92.4% in the test with NCI-H226 lung; 102% with NCI-H322M lung; 97.3% with HOP-62 NSCLC; 107% in the test with NCI-H460 lung; 93.1% in the test on HOP-92 NSCLC. Besides, the growth with NCI-H522 lung was 79.2%; in the test with 786-0 renal, 97.8%; with COLO 205 colon, 102%.

As to `COC(=O)CC[C@H](Cc1ccccc1)NC(=O)c1csc([C@@H](C[C@H](C(C)C)N(C)C(=O)[C@@H](NC(=O)[C@H]2CCCCN2C)C(C)C)OC(C)=O)n1`, the growth in the test on NCI-H23 lung is 51%; in the test on NCI-H226 lung it was 83%; with NCI-H322M lung it was 51%; with HOP-62 NSCLC, 52.7%; with NCI-H460 lung, 21.7%; in the test on HOP-92 NSCLC, -1.54% (active). In addition, the growth was 9.28% (active) in the test on NCI-H522 lung, 34.8% in the test with 786-0 renal and -49.7% (active) in the test on COLO 205 colon.

Turning to `N/C(=N\N=C\c1ccc(-c2ccccc2)cc1)N[N+](=O)[O-]`, the growth in the test with NCI-H23 lung was 41%; in the test on NCI-H226 lung, 73.6%; with NCI-H322M lung, 52.7%; with HOP-62 NSCLC, 38.2%; with NCI-H460 lung, 16.4%; in the test on HOP-92 NSCLC it was 51.6%. The growth with NCI-H522 lung is 18.2%; in the test on A549/ATCC NSCLC it was 38.4%; in the test with 786-0 renal it was 40.6%; in the test on COLO 205 colon it was 24.9%.

Source of the values: PubChem BioAssay (NCI).
